# SENP7 inh: SENP7 protease inhibitors, primary screen, biochemical, luminescence, uHTS; Sentrin-specific protease 7 (Homo sapiens), Q9BQF6; recombinant SENP7, Z-RLRGG-aminoluciferin luminescence, 40 min; inhibition, % at 5 µM; hit rate 1.5% among 330,000; AID 434973, 2010;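 active = inhibition above about 50% at the single test dose, limit read from the data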;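 also: plate controls were DMSO with enzyme for no effect and no enzyme buffer wells for full effect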
# HSP90 inh: HSP90 inhibitors, primary screen, cell lysate, luminescence; Rabbit reticulocyte lysate, luciferase refolding luminescence, 3 h; inhibition, % at 5.6 µM; hit rate 0.91% among 290,000;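 active = inhibition above the screen-wide mean plus 3 SD, computed separately per campaign, cut at about 16% in these data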;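 also: 0% = DMSO wells and 100% = 60 µM geldanamycin wells; inhibitors lower the luminescence because luciferase stays unfolded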
# LGR2 inh: inhibitors of bursicon-induced LGR2 CRE-luciferase signal, primary screen, cell-based, HEK293, CRE-luciferase reporter, bursicon stimulation; Drosophila bursicon receptor LGR2 (rickets); bursicon-stimulated, 4 h; inhibition, % at 9.99 µM; hit rate 0.35% among 380,000;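 active = drop in luminescence signal, shown as inhibition above about 50% in the replicate tests, limit read from the data, passing the limit was not always enough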;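 also: agonist challenge used bursicon conditioned medium at about half maximal strength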
# SENP8 block-1: human SENP8 protease inhibitors, primary screen, biochemical, fluorescence, Nedd8 protein substrate, uHTS; recombinant SENP8; AID 602440, 2012; inhibition, % at 20 µM; hit rate 0.64% among 360,000; in the data active = inhibition mostly above about 40%, no sharp cut-off; inactive = mostly below about 27%
# SENP8 block-2: SENP8 protease inhibitors, primary screen, biochemical, luminescence | purified SENP8, Z-RLRGG-aminoluciferin cleavage | inhibition, % at 10 µM | hit rate 1.2% among 330,000; in the data active = inhibition above about 50%
# SENP6 block: SENP6 protease inhibitors, primary screen, biochemical, luminescence, uHTS | Sentrin-specific protease 6 (Homo sapiens), Q9GZR1 | hit rate 1.8% among 330,000 | Recombinant SENP6 catalytic domain, aminoluciferin luminescence | inhibition, % at 10 µM;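 active = inhibition above about 50% at the single tested dose, limit read from the data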;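 also: plate controls were DMSO wells with enzyme for no effect and DMSO wells lacking enzyme for full effect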
# Target sequence (Q9GZR1 628-1112 limits assumed): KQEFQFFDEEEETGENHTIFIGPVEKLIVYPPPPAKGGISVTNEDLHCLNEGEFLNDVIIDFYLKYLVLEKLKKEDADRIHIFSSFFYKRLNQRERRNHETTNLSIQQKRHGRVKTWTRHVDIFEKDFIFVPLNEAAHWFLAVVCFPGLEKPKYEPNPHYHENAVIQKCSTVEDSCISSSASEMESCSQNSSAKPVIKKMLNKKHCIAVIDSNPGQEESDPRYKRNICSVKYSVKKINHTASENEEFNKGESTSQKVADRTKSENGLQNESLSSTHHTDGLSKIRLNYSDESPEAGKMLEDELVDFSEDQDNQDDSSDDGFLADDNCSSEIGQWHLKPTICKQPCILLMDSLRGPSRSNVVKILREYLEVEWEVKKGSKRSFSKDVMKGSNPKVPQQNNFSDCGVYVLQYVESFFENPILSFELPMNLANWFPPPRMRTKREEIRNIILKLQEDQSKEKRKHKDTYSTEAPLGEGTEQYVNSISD
# SENP8 conf: human SENP8 protease inhibitors, confirmation, biochemical, Nedd8 protein substrate, single concentration; shares compounds with SENP8 block-1; purified SENP8, Nedd8-AMC/pro-Nedd8 cleavage fluorescence, 30 min; inhibition, % at 25 µM; hit rate 15% among 1,400; in the data active = inhibition mostly above about 39%, no sharp cut-off; inactive = mostly below about 34%
# Starred values were filed as active, the others as inactive; x = no result given. The list is not random: actives were taken first. Their share in the collection is about 2.3%.
SMILES,SENP7 inh,HSP90 inh,LGR2 inh,SENP8 block-1,SENP8 block-2,SENP6 block,SENP8 conf
O=C1NC(=O)C(CCc2ccncc2)(Cc2ccc3c(c2)OCO3)C(=O)N1CCc1ccccc1 (stereo not drawn),12.5,1.6,x,29.1*,1.4,1.9,12.9
Cc1ccc(NC(=O)[C@@H](NC(=O)N2C[C@H]3C[C@@H](C2)c2cccc(=O)n2C3)C(C)C)cc1,-7.4,5.8,0.0,56.1*,0.9,-11.3,16.6
CN1CCN(c2cc(N3CCCC3)c([N+](=O)[O-])cc2F)CC1,3.2,-0.1,x,44.9*,-0.8,-13.3,16.1
COc1ccc(CCN)cc1OC,0.9,x,x,16.0,-2.4,-6.5,x
C=CC12CN(C)C3C4COC(CC41)C1(C(=O)Nc4ccccc41)C32 (stereo not drawn),x,x,1.4,40.9*,x,x,3.4
C/C=C/c1ccc(C2[C@@H]3CN(Cc4cocn4)C[C@H]2N3)cc1 (stereo partly drawn),x,x,3.5,x,x,x,x
COC(=O)[C@@H]1[C@@H](CO)[C@@H]2Cn3c(cccc3=O)[C@H]1N2C(=O)C1CC1,x,x,-14.0,x,x,x,x
COC1C(OC(=O)c2ccc(C)[nH]2)C(O)C(Oc2ccc3c(O)c(NC(=O)c4ccc(O)c(CC=C(C)C)c4)c(=O)oc3c2Cl)OC1(C)C (stereo not drawn),-4.3,-4.2,7.8,40.5*,22.9,23.9,-0.4
O=c1ccc2c(O)c3ccoc3cc2o1,-10.0,x,-15.6,48.4*,-14.7,-1.3,4.5
CCOc1ccc(NC(=O)N2C[C@H]3C[C@@H](C2)c2cccc(=O)n2C3)cc1,-3.2,-3.2,-13.0,42.1*,-0.9,-0.4,8.6
C[C@H]1O[C@@H](O[C@H]2[C@@H](O)C[C@H](O[C@H]3[C@@H](O)C[C@H](O[C@H]4CC[C@@]5(C)[C@H](CC[C@@H]6[C@@H]5CC[C@]5(C)[C@@H](C7=CC(=O)OC7)CC[C@]65O)C4)O[C@@H]3C)O[C@@H]2C)C[C@H](O)[C@@H]1O,x,5.3,x,x,x,x,x
CCCN1[C@@H]2c3ccc(-c4cccc(C(=O)N(C)C)c4)c(=O)n3C[C@H]1[C@H](CO)[C@H]2C(=O)OC,x,x,1.1,x,x,x,x
C[C@@H]1O[C@@H](O[C@H]2C[C@@H](O)[C@]3(CO)[C@H]4[C@H](O)C[C@]5(C)[C@@H](C6=CC(=O)OC6)CC[C@]5(O)[C@@H]4CC[C@]3(O)C2)[C@H](O)[C@H](O)[C@H]1O,-0.3,0.1,x,0.4,10.9,7.0,x
O=[N+]([O-])c1cc(F)c(N2CCCC2)cc1Br,1.4,3.6,x,13.4,-2.1,-8.7,x
O=C(Nc1ccc(Cl)cc1)N1CC2CC(C1)c1cccc(=O)n1C2 (stereo not drawn),15.6,0.9,-19.7,1.0,-9.4,-4.8,x
c1ccc(CNCCc2c[nH]c3ccccc23)cc1,-1.5,2.4,4.2,8.4,10.2,2.8,x
COC(=O)[C@@H]1[C@@H](CO)[C@@H]2Cn3c(ccc(-c4ccncc4)c3=O)[C@H]1N2CCc1ccccc1,x,x,1.0,x,x,x,x
COc1ccc(CN2Cc3cnnn3-c3ccccc3C2c2ccccc2)cc1 (stereo not drawn),x,x,23.4,14.1,x,x,x
O=C(CCC(=O)N1C[C@H]2C[C@@H](C1)c1cccc(=O)n1C2)NCc1cccc(C(F)(F)F)c1,-4.8,-3.1,4.6,49.5*,0.2,-2.8,6.2
Oc1cccc2nc3ccccc3nc12,13.9,0.3,x,22.0*,-13.3,0.8,16.7
CN1C2CCC1CC(=NO)C2,-0.6,-1.1,-1.0,47.8*,-4.9,2.0,25.1
COc1cccc(N=Nc2c(O)[nH]c(=S)[nH]c2=O)c1,29.5,2.6,-5.1,50.7*,24.1,48.8,21.5
O=c1[nH]c(=S)[nH]c(O)c1N=Nc1cc(S(=O)(=O)Nc2ccc(Cl)cc2)ccc1Cl,-2.0,x,-14.8,41.2*,5.8,16.7,10.7
COc1cccc2c1cc([N+](=O)[O-])c1c(C(=O)O)cc3c(c12)OCO3,x,x,67.3*,42.4*,x,x,21.2
COC(=O)[C@H]1[C@H](CO)[C@H]2Cn3c(ccc(C4=CCCCC4)c3=O)[C@@H]1N2C(=O)CC1CC1,x,x,2.3,x,x,x,x
O=[N+]([O-])c1cc(F)c(N2CCCCC2)cc1Br,0.5,-1.6,-3.9,40.3*,-4.1,0.5,5.2
COC(=O)[C@H]1[C@H](CO)[C@H]2Cn3c(ccc(-c4ccccc4OC)c3=O)[C@@H]1N2Cc1ccccc1,x,x,-6.5,x,x,x,x
CCOC(=O)c1c(N)n(CCN2CCCCC2)c2nc3ccccc3nc12,3.7,-1.0,-9.8,-295.5,6.4,11.6,x
